We go through 40 sequences from the OligoGym collection.
Also: reference of the scale not given here.

In one assay the target is ZNF836. Briefly: pooled miR-30 sensor sort-seq; sequence = guide strand. The note with it: shRNA.
Turning to TTGACTGAAGACCTTGTCGCAT, the sensor-assay potency score (higher = more potent) is -0.213. With TTCAGTTTGAAATTTCTGCAGT, the sensor-assay potency score (higher = more potent) came out at 0.363. For the sequence TTTGTTTTCTACATCCTCTTGA, the sensor-assay potency score (higher = more potent) stood at 0.866. The same measure, in the same setting: as for TTTGTTTCCACTATGAACTGTC, the figure is 1.2; as for TTGAACGCTGAGTATAGGCTTT, 0.0637; as for TAAGACTTGAAGACACTCTAAA, -0.52. Same read-out and setting: as for TTTTGTCTGAAGATCTTGCCAC, the figure is 0.166; as for TAACTTTGACTAAAGGACTTGC, 0.219. On the same count and under the same terms, as for TAGGAGAACATCTAAAGGCTTT, the figure is 0.15; as for TTTCTCTGTAGTATGTACCATC, -0.51.

The next assay has as its target ZNFX1. Described as above. The note with it: shRNA.
In turn, TTGGTCTCTAGCTTCGTCGCTG returned a sensor-assay potency score (higher = more potent) of 0.295. The same measure, in the same setting: under TACAACTGTAGCCAGAGCCTAT stands -0.979; under TTTCTCTTCTAAGACATGCATC, -0.81; under TTGTCCACAACATGGACCCTGA, -0.839. Still for that read-out and setting: under TAATTTGCCAAACAGACTCGTT stands -0.716; under TTCAATCTCTTCTAGCCGCTGT, 0.737; under TTCTCTGCTATCTTGTAGCGGG, -0.426.

In the case of TTTATTATGAGAGTTAGTCTGC, the sensor-assay potency score (higher = more potent) came out at 0.368.

As to TTGAATAATAGCCAGTTCCCTT, the sensor-assay potency score (higher = more potent) was -1.02.

As for TTTGTCCACAACATGGACCCTG, the sensor-assay potency score (higher = more potent) is -0.317. For TAGACCTCTACTGCTATGCTAT, the sensor-assay potency score (higher = more potent) is -0.477. Consider TAACACACAACCAAGATGGGGA, for which the sensor-assay potency score (higher = more potent) is 0.323.

Another assay deals with ZNRF2. The description is as above. The note with it: shRNA.
On to ATAGACAAGGCAGTCGTGCTAT, for which the sensor-assay potency score (higher = more potent) stood at 0.0716.

Turning to TTACTTCAAACCATTCATCTAT, the sensor-assay potency score (higher = more potent) came out at 0.146.

For TTTATCAGTATTACCTATGTAG, the sensor-assay potency score (higher = more potent) was determined as 0.361. Same read-out and setting: under TAAACACATTACAAGATGCAAA stands -1.15. On the same count and under the same terms, as for TTGTTAAACACATTACAAGATG, the figure is -1.34; as for TTATGATATATGCATAGACAAG, -1.91; as for TACTTCAAACCATTCATCTATG, -0.758.

For TTGTCAAGACAAGAAAACCTAT, the sensor-assay potency score (higher = more potent) was -0.902. On to TTAAACACATTACAAGATGCAA, for which the sensor-assay potency score (higher = more potent) is -0.454. The same measure, in the same setting: as for TCGTGCTATAGTATCTCCCTGC, the figure is 0.0677; as for TGCATAGACAAGGCAGTCGTGC, -0.863.

The next assay concerns the target ZSCAN21. The description is as above. The note with it: shRNA.
The sequence TAGACTGGATACACGTCTGTTT returned a sensor-assay potency score (higher = more potent) of -0.362.

In turn, TTTAAGAAGGTCTGAGCTCTGC registered a sensor-assay potency score (higher = more potent) of 0.0311. Still for that read-out and setting: as for ATATATAACGTCTCTCTCCTGG, the figure is 0.19; as for TAATGTTTCTTCCTTAACTAGA, -0.759; as for TGGATCTTGAGCGAACTCCTGC, -0.804.

The sequence TGATACAAACTCTATCACCGGA came in with a sensor-assay potency score (higher = more potent) of 0.695.

For the sequence TAAAACAACGACAACAACAGGA, the sensor-assay potency score (higher = more potent) was 0.555.
